High-throughput results deposited in PubChem BioAssay by National Center for Advancing Translational Sciences (NCATS).
Compounds with a hit are over-represented: about 9.4% of the library has one in this group of screens.
SMN2 splice up = SMN2 splice variant enhancement. HEK293 SMN2-luciferase splicing reporter, luminescence, 30-36 h. Potency, µM (doses to about 46.1 µM), without a hit: top-dose activity change, positive = activation, usual class: activators. hit rate 2.8% among 210,000; note: % of control where 0% means no effect; nearly all actives have a fitted effect of over 55% in size
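qHTS luciferase splicing reporter: luminescence rises when SMN2 exon 7 is included in transfected HEK293 cells. Compound exposure lasted 30-36 h at 37C, with 4.5 mM final sodium butyrate as control, followed by a ONE-Glo read.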
ELG1 genotox = inducers of genotoxicity in HEK293T ELG1-luciferase cells; HEK293T ELG1-luciferase reporter, luminescence, 16 h; Potency, µM (highest dose often 46 µM), without a hit: at the highest dose activity change, positive = activation, hits mostly activators; hit rate 1.3% among 330,000; AID 504466; note: % of control where 0% means no effect; nearly all actives have a fitted effect of over 60% in size
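16 hr compound incubation (37 °C, 5% CO2) of HEK293T cells carrying luciferase-tagged ELG1; luciferase then measured by ONE-Glo luminescence after 30 min at RT.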
ELG1 DNA repair = blocks ELG1-dependent DNA repair in HEK293T cells; hit rate 2.3% among 330,000; HEK293T ELG1-luciferase reporter, luminescence, 16 h; DNA damage induced by 5-fluorouridine; AID 504467; Potency, µM (doses to about 46.1 µM), without a hit: top-dose activity change, negative = inhibition, hits mostly inhibitors; note: % is set by controls: 0 for no effect and ±100 for the full control effect; nearly all actives have a fitted effect of over 55% in size
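Reporter activity after DNA damage by 5-fluorouridine is monitored. Compound-treated cells incubate 16 hr at 37 °C, then ONE-Glo is added for 30 min before luminescence reading.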
FLuc counter = inhibits or activates purified firefly luciferase, miR-21 counter-screen; AID 588342; Potency, µM (doses to about 57.5 µM), inactives show at the highest dose activity change, negative = inhibition, hits mostly inhibitors; P08659; purified FLuc, Km substrates, luminescence inhibition; hit rate 6.9% among 360,000;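 note: plate controls were vehicle for no effect and reference inhibitor for full effect; nearly all actives have a fitted effect of over 55% in size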
Target sequence (P08659 whole entry, looked up): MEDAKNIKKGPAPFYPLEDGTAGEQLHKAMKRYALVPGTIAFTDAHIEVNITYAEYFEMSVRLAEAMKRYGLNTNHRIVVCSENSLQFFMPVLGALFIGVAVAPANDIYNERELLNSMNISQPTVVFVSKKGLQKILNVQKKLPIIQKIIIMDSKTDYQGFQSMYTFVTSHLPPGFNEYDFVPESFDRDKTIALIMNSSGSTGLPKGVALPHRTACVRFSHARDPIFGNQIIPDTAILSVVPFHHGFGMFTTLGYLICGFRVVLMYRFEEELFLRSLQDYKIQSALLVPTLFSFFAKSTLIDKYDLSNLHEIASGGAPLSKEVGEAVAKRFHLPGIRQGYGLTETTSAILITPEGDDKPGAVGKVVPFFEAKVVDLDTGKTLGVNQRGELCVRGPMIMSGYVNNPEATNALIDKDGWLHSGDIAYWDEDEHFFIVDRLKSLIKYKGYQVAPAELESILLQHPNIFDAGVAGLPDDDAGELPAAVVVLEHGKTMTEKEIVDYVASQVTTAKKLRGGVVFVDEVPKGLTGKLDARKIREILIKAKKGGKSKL
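Purified P. pyralis luciferase (10nM final) with 10uM D-luciferin and 10uM ATP (Km levels) in 50mM Tris acetate pH 7.5, 10mM Mg acetate, 0.01% Tween-20, 0.05% BSA; qHTS 6-point titration, ~60 µM downward; luminescence read.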
NPC1 prom act = activators of NPC1 promoter. Huh7 NPC1 promoter luciferase reporter, 24 h. Potency, µM (doses to about 9.22 µM), for inactives: at the highest dose activation, hits mostly activators. hit rate 2.4% among 320,000. AID 485313; note: % of control where 0% means no effect; nearly all actives have a fitted effect of over 60% in size
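Huh7 cells stably carrying NPC1 promoter–luciferase, plated in Opti-MEM with 10% FBS for 2 h, were exposed to compound in DMSO for 24 h at 37 °C; luciferase reagent was added for 10 min and luminescence read.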
Rab9 prom act = activates the Rab9 promoter; Potency, µM (top dose mostly 9.22 µM), inactives show at the top dose activation, negative = inhibition, usual class: activators; hit rate 2.8% among 320,000; AID 485297; Huh7 Rab9 promoter-luciferase reporter, luminescence, 24 h; note: % of control where 0% means no effect; nearly all actives have a fitted effect of over 60% in size
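Luminescence from Amplite-detected luciferase (10 minutes, ambient) reports Rab9 promoter activation. Before that, stable Rab9-luciferase Huh7 cells (1500/well, reduced-serum OP-MEM I plus 10% FBS) were exposed to compound for 24 hours at 37C.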
An asterisk follows results filed as active; ? = inconclusive; / = no result given; [ ] = another dose, or the depositor's remark. Calls come from the whole dose curve; as a rule, active = well fitted curve in the direction sought with a large enough effect; inconclusive = small, poorly fitted or top-dose-only effect, or another doubt; inactive = no such curve, though single readings can be large; an effect the other way counts as inactive or inconclusive. Potency is the fitted concentration of half-maximal effect.

SMILES | SMN2 splice up | ELG1 genotox | ELG1 DNA repair | FLuc counter | NPC1 prom act | Rab9 prom act
CCCCC(CC)CNC(=O)CN1C(=O)CSc2ccc(S(=O)(=O)N3CCOCC3)cc21 (stereo not given) | / | / | / | 2% | / | /
COc1cc2c(cc1OC)C(Cc1ccc(O)cc1)NCC2 (stereo not given) | 10% | 1% | -9% | -3% | -3% | -11%
CN(C)CCNc1oc(/C=C/c2ccccc2)nc1C#N | 9% | 11% | ? | -12% | 10% | 6%
CCOc1ccc(NC(=O)C(=O)NCC(c2cccnc2)N2CCc3ccccc32)cc1 (stereo not given) | / | / | / | -19% | / | /
Cc1ccnc(NC(=O)Nc2cccc(F)c2)n1 | 11µM* | ? | ? | 7.6µM* | 2.2µM* | 1.1µM*
C=CCc1c(C)nc(C)nc1N/N=C/c1ccc(F)cc1 | -18% | 0% | -13% | 2% | -1% | 2%
OC1CCCCC1Sc1nc2ccccc2s1 (stereo not given) | -8% | ? | ? | 17µM* | ? | ?
Cc1ncc(CO)c(/C=N/NC(=O)c2ccoc2C)c1O | / | -3% | ? | -12% | -7% | -6%
COc1ccc2nc(NC(=O)c3cnccn3)sc2c1 | 4µM* | ? | ? | 3µM* | 3.2µM* | 2.2µM*
Cc1cc(NC(=O)CCSc2nc(-c3ccco3)cc(C(F)(F)F)n2)n(-c2ccccc2)n1 | -24% | -8% | 26µM* | 2% | -1% | 2%
O=C(Cc1ccc(-n2c(=O)c3ccccc3n(Cc3ccccc3F)c2=O)cc1)NCC1CCCO1 (stereo not given) | -15% | 0% | ? | -1% | 2% | 0%
COc1ccc(CCn2c3c(c(=O)[nH]c2=O)C(NC(=O)c2ccc(C(C)(C)C)cc2)(C(F)(F)F)C(=O)N3)cc1OC (stereo not given) | 0% | / | / | ? | / | /
COc1ccc(CNC(=O)C(CCSC)NS(=O)(=O)c2ccc3c(c2)oc(=O)n3C)cc1 (stereo not given) | / | / | / | -1% | / | /
COc1cc(/C=N/NC(=O)c2ccc3nc[nH]c3c2)cc(OC)c1OC | / | -4% | 0% | 12µM* | -10% | -7%
COc1cccc(C(=O)C2CN(c3ccccc3)CC2c2ccc(Cl)cc2)c1 (stereo not given) | -26% | -8% | 12% | 19µM* | 1% | -6%
O=C(Nc1nc(=O)c2ccccc2s1)c1ccc(F)cc1 | 14µM* | ? | ? | 2.1µM* | ? | 3.2µM*
COc1ccc2c(c1)CC/C(=C/c1cc(OC)c(OC)c(OC)c1)C2=O | -58% | -12% | 18µM* | -16% | 4% | 1%
Cc1cccc2cc(CN(Cc3ccco3)C(=O)NC3CCCCC3)c(=O)[nH]c12 | -30% | -18% | 7.3µM* | -1% | -7% | -3%
O=[N+]([O-])c1ccc(N2CCOCC2)cc1NC(c1ccccc1)c1ccccc1 | -9% | 6% | 0% | -2% | -2% | -4%
COc1ccc(C(=O)CCNc2ccc3c(c2)OCCO3)cc1 | 10% | -4% | ? | 13µM* | ? | 24%
O=C(NC(=S)N1CCN(C/C=C/c2ccccc2)CC1)c1ccc(Cl)nc1 | / | -11% | 18µM* | -3% | -4% | 0%
Cn1cccc1/C=C(\C#N)c1ccccc1 | -16% | 4% | 22% | ? | -1% | -5%
COc1cccc(NC(=O)c2nn(-c3ccc(C)cc3)c(=O)n(C)c2=O)c1 | / | / | / | -2% | / | /
O=c1c2c3c(sc2nc2n1CCCCC2)CCC3 | 0% | ? | ? | -15% | 15% | 27%
O=C(NCc1ccccc1)c1cccc(COc2cc(Cl)ccc2Cl)c1 | 13µM* | ? | ? | ? | 2.5µM* | 3.2µM*
SMILES | SMN2 splice up | ELG1 genotox | ELG1 DNA repair | FLuc counter | NPC1 prom act | Rab9 prom act
CCN(CC(=O)Nc1ccc2c(c1)OCCO2)C(=O)/C=C/c1ccccc1 | ? | -16% | 19% | ? | 2% | -9%
N#CC1=C(N)Oc2n[nH]c(-c3ccccc3)c2C1c1cccnc1 (stereo not given) | 3.5µM* | 0% | 21% | 5% | 3% | 13%
O=C(Nc1ccccc1O)c1c(O)c2c([nH]c1=O)CCCC2 | 18µM* | ? | ? | 7.6µM* | ? | 3.5µM*
O=C(/C(=N\Nc1ccc(Br)cc1)Sc1nnnn1-c1ccccc1)c1ccccc1 | 14% | -5% | 1% | 0% | -2% | -10%
CC(=O)c1cccc(NC(=O)c2ccc(N(Cc3ccccc3C)S(C)(=O)=O)cc2)c1 | 13% | -8% | 26µM* | -9% | -8% | 0%
CC(Oc1ccc2c(c1)oc(=O)c1ccccc12)C(=O)NC(Cc1c[nH]c2ccc(O)cc12)C(=O)O (stereo not given) | / | 5% | -11% | 27µM* | 1% | 0%
COc1cccc(NC(=O)C(C)(C)C)c1 | / | 4% | -3% | 5% | -3% | 0%
